These results are taken from PubChem BioAssay (NCATS).

Records with an inconclusive call do not appear. Values without a mark were called inactive. Active and inactive are the calls of the source. Calls come from the whole dose curve; as a rule, active = well fitted curve in the direction sought with a large enough effect; inconclusive = small, poorly fitted or top-dose-only effect, or another doubt; inactive = no such curve, though single readings can be large; an effect the other way counts as inactive or inconclusive. Where a SMILES comes first, the peptide text is derived from it. [ ]: non-standard residue; d: D form.

In one test the test system is HACAT. The test can be described thus: qHTS assay to identify novel small-molecules to repurpose for Merkel cell carcinoma treatment (AID 1296009). Note: nearly all actives have a fitted effect of over 60% in size. To be noted: MCC and control cell lines, CellTiter-Glo viability, 72 h; at 44.8 µM (top of the series) unless noted. A digest of the protocol:
(§1)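 CellTiter-Glo luminescence after 72 hr compound exposure at 37 degree celsius gave cell viability. Libraries NPC and MIPE were run as 8- and 11-point dose responses; RLUs normalized to DMSO (negative) and no-cell (cytotoxicity) controls.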
On the technique in general: In qHTS, concentration-response curves come from the screen itself.

Another test deals with C33A. In words: Primary qHTS to identify gynecologic anti-cancer compounds using libraries of approved drugs and bioactive compounds (AID 1345084). Note: % is set by controls: 0 for no effect and ±100 for the full control effect; nearly all actives have a fitted effect of over 55% in size. As to conditions: Gynecologic cancer cell panel viability, ATPlite luminescence, 48 h; series mostly up to 57.5 µM. In outline:
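Five-concentration response, 48 h; readout is ATP-driven luciferase luminescence.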

A further test has as its system HEK293T. The test can be described thus: qHTS assay to identify novel small-molecules to repurpose for Merkel cell carcinoma treatment (AID 1296009). Note: nearly all actives have a fitted effect of over 60% in size. To be noted: MCC and control cell lines, CellTiter-Glo viability, 72 h; series mostly up to 44.8 µM. A digest of the protocol:
as §1

The subject of the next test is NIH3T3. Described as above. As to conditions: MCC and control cell lines, CellTiter-Glo viability, 72 h; at 44.8 µM (top of the series) unless noted. In outline: as §1
A general note: ATP-based viability assays read luminescence as a measure of living cells.

For the compound `OC[C@H]1O[C@@H](OCCc2ccc(O)cc2)[C@H](O)[C@@H](O)[C@@H]1O`, the compound was called inactive in the test on HACAT. The Potency entry in the test with C33A was “inactive”.

With `CC1CCC23COC(=O)C2=CC(O)CC3C1(C)CCC1=CC(=O)OC1O` (stereo unspecified), the Potency entry in the test with HEK293T and in the test with C33A was “inactive” throughout. The compound was called inactive in the test on NIH3T3.

Regarding `NC1CCC(N[C@@H]2C[C@H]2c2ccccc2)CC1` (stereo partly specified), the result with HACAT and in the test with NIH3T3 was inactive. The Potency entry with C33A is “inactive”.

For the compound `CCC(NC(=O)CC(NC(=O)C(CO)NC(=O)C(CC)NC(=O)c1ccc[nH]1)c1ccccc1)C(=O)O` (stereo unspecified), the Potency entry in the test with HEK293T and with C33A was “inactive” throughout. Further, the outcome in the test with NIH3T3 was “inactive [at 17.4 µM]”.

Consider `C=CCc1ccc(O[C@@H]2O[C@H](CO[C@@H]3O[C@H](CO)[C@@H](O)[C@H](O)[C@H]3O)[C@@H](O)[C@H](O)[C@H]2O)c(O)c1`, for which the Potency entry in the test on HEK293T and with C33A was “inactive” each time. Further, the outcome in the test on NIH3T3 is “inactive [at 17.4 µM]”.

As for `CCCn1cnc2c(NCc3ccccc3)nc(N[C@H](CC)CO)nc21`, the Potency result in the test with HEK293T and in the test on C33A was “inactive” in each case. Also, the compound was classed as inactive with NIH3T3.

In the case of `C=C1CC[C@@H]2[C@](C)(CC[C@H](O)[C@@]2(C)CCC=C(C)C)[C@@H]1Cc1c[nH]c2ccccc12`, the Potency result in the test on HEK293T and in the test on C33A was “inactive” in each case. In addition, in the test with NIH3T3, the outcome was “inactive [at 17.4 µM]”.

As to `CC(=O)N[C@H](Cc1ccc(O)cc1)C(=O)N[C@H](CCCN=C(N)N)C(=O)N[C@H](Cc1ccccc1)C(N)=O` (Ac-[dY]-[dR]-[dF]-NH2), the Potency result with HEK293T and in the test with C33A was “inactive” throughout. Moreover, in the test with NIH3T3, the result was inactive.

Take `CC1=CCC2C(C)(CO)CCCC2(C)C1CC12OC1C(O)C(CO)=CC2O` (stereo unspecified): the Potency result with HEK293T and in the test with C33A was “inactive” throughout. In addition, in the test with NIH3T3, the call was inactive.

Take `CC1CCC(=O)CC(O)C(O)CC(=O)O1` (stereo unspecified): the Potency result in the test on HEK293T and with C33A was “inactive” in each case. The call in the test with NIH3T3 was inactive.

As to `C[C@@H]1O[C@@H](O[C@H]2[C@H](OC(=O)[C@]34CCC(C)(C)C[C@H]3C3=CCC5[C@@]6(C)CC[C@H](O[C@@H]7O[C@H](CO[C@@H]8OC[C@H](O)[C@H](O)[C@H]8O)[C@@H](O)[C@H](O)[C@H]7O)C(C)(C)C6CC[C@@]5(C)[C@]3(C)C[C@H]4O)OC[C@@H](O)[C@@H]2O)[C@H](O)[C@H](O)[C@H]1O[C@@H]1OC[C@H](O)[C@H](O[C@@H]2OC[C@@H](O)[C@H](O)[C@H]2O)[C@H]1O` (stereo partly specified), the outcome in the test on HEK293T and in the test with NIH3T3 was “inactive [at 9.27 µM]” in each case. The activity change, negative = cytotoxicity in the test on C33A was 2.46% [at 6.55 µM].

Take `C=C1CC2C3(C)C(O)CC(=O)C(C)(C)C3C(OC(C)=O)C(OC(C)=O)C2(C)C2C(=O)OC(C)(C(=O)OC)C(=O)C12C` (stereo unspecified): the Potency result with HEK293T and in the test with C33A was “inactive” each time. Besides, the outcome with NIH3T3 was “inactive [at 17.4 µM]”.

For `Cc1cc(N2CCCCC2)nc2ccccc12`, the Potency result in the test with HEK293T and in the test on C33A was “inactive” throughout. Besides, the compound was called inactive with NIH3T3.

`CC(=O)O[C@@]1(C)C[C@@H](O)[C@]2(O)C=CO[C@@H](O[C@@H]3O[C@H](CO)[C@@H](O)[C@H](O)[C@H]3O)[C@@H]21`: the Potency result in the test with HEK293T and in the test with C33A was “inactive” each time. In addition, in the test with NIH3T3, the outcome was “inactive [at 17.4 µM]”.

As for `O=S(=O)(Nc1ccc(C(O)(C(F)(F)F)C(F)(F)F)cc1)c1cccs1`, the Potency result with HEK293T and with C33A was “inactive” each time. Further, in the test on NIH3T3, the call was inactive.

As to `COCC(=O)N1CCc2cc(-c3csc(NC(=O)c4cc(OC)cc(OC)c4)n3)ccc21`, the Potency result in the test on HEK293T and in the test on C33A was “inactive” in each case. In addition, the compound was classed as inactive in the test with NIH3T3.

For the compound `CC(C)(C)NCC(O)COc1cccc2c1CCCC2=O` (stereo unspecified), the Potency result in the test with HEK293T and in the test with C33A was “inactive” throughout. Further, in the test with NIH3T3, the call was inactive.

As to `COc1ccc2c(c1)O[C@H](O[C@@H]1O[C@H](CO)[C@@H](O)[C@H](O)[C@H]1O)C(=O)N2`, the Potency result in the test with HEK293T and in the test with C33A was “inactive” in each case. Besides, in the test on NIH3T3, the call was inactive.

`Cn1c(=O)cc(N2CCCC(N)C2)n(Cc2ccccc2C#N)c1=O` (stereo unspecified): the Potency result in the test with HEK293T and in the test with C33A was “inactive” in each case. The outcome in the test on NIH3T3 was inactive.

Regarding `C[C@@H]1O[C@@H](O[C@H]2[C@H](O[C@H]3[C@H](O[C@H]4CC[C@@]5(C=O)C(CC[C@]6(C)C5CC=C5C7CC(C)(C)C[C@@H](O)[C@]7(C)CC[C@]56C)C4(C)C)O[C@H](C(=O)O)[C@@H](O)[C@@H]3O)OC[C@@H](O)[C@@H]2O)[C@H](O)[C@H](O)[C@H]1O` (stereo partly specified), the outcome in the test with HEK293T and in the test with NIH3T3 was “inactive [at 9.27 µM]” each time. The activity change, negative = cytotoxicity in the test on C33A was 7.86% [at 11.6 µM].

Consider `COc1cc(/C=C/C(=O)OC(C)(C)C(OC2OC(CO)C(O)C(O)C2O)C(=O)OCc2ccc(OC3OC(CO)C(O)C(O)C3O)cc2)ccc1O` (stereo unspecified), for which the Potency entry in the test with HEK293T and in the test with C33A was “inactive” in each case. Also, the outcome with NIH3T3 is “inactive [at 17.4 µM]”.

Consider `COC12CC3C(C(C)C1=CC(=O)O2)C(O)C(OC(C)=O)C1C(C)(C)C(OC(C)=O)CCC31C` (stereo unspecified), for which the Potency entry in the test on HEK293T and with C33A was “inactive” in each case. The outcome in the test on NIH3T3 is “inactive [at 17.4 µM]”.

`Nc1nc(CC(=O)Nc2ccc(CCNCC(O)c3ccccc3)cc2)cs1` (stereo unspecified): the Potency result in the test with HEK293T and with C33A was “inactive” each time. Also, in the test on NIH3T3, the compound was called inactive.

Turning to `CC[C@H](/C=C/[C@@H](C)[C@H]1CC[C@H]2[C@@H]3CC=C4C[C@@H](O)CC[C@]4(C)[C@H]3CC[C@]12C)C(C)C`, the outcome in the test with HEK293T and with NIH3T3 was “inactive [at 4.96 µM]” each time. The activity change, negative = cytotoxicity in the test with C33A was 8.42% [at 6.55 µM].
